Results filed as inconclusive are left out. The source made the active and inactive calls.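 Rule for the calls, unless noted: active = inhibition above 54%, about 3 SD of non-fluorescent compounds; inactive = the rest.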
What was measured:
[1] = rapamycin-like changes in RPL19A-GFP expression – cell-based, S. cerevisiae, multiplex flow cytometry, primary screen (AID 1862; in the data active = percent of DMSO control GFP below about 86%;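 note: lower values mimic rapamycin by blocking the RPL19A rise seen in DMSO cells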); conditions: S. cerevisiae RPL19A-GFP strain, flow cytometry fluorescence, 3 h; at 10 µM; stronger effect = lower value
[2] = TOR pathway GLN3 branch reporter MEP2-GFP changes – S. cerevisiae, multiplex flow cytometry, primary screen (AID 1867;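 active = GFP response, as percent of the DMSO control, above the screen-wide mean plus 3 SD, about 139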;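 note: median GFP channel fluorescence of barcode-gated MEP2-GFP cells measured by flow cytometry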); conditions: S. cerevisiae MEP2-GFP strain, 3 h, at 10 µM, stronger effect = higher value, 100% means same as DMSO wells
[3] = TOR pathway RTG branch CIT2 reporter changes – S. cerevisiae, GFP fusion, multiplex flow cytometry, primary screen (AID 1870;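 active = percent response above a set limit, the screen-wide mean plus 3 SD, cut at about 130% in these data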;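 note: barcoded CIT2-GFP strain pooled with four other GFP strains with rapamycin as positive control; median GFP fluorescence per well over plate mean of DMSO wells so 100% = DMSO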); conditions: S. cerevisiae CIT2-GFP expression, 3 h, at 10 µM, stronger effect = higher value
[4] = TOR pathway LAP4-GFP level changes – S. cerevisiae, multiplex flow cytometry, primary screen (AID 1873;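 active = GFP signal, as percent of the solvent control, above the screen mean plus 3 SD, about 149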); conditions: S. cerevisiae LAP4-GFP expression, 3 h, at 10 µM, stronger effect = higher value
[5] = yeast AGP1-GFP level changes, GLN3 branch – cell-based, multiplex flow cytometry, S. cerevisiae, primary screen (AID 1887;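 active = GFP signal above the screen-wide mean plus 3 SD, that is over about 124.5% of the solvent control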;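 note: AGP1-GFP fusion strain of S. cerevisiae within a five-strain barcoded multiplex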); conditions: 3 h, at 10 µM, stronger effect = higher value
[6] = reduced mouse 2C T cell binding to pMHC/ICAM-1 vesicles – MLPCN validation set, flow cytometry, LFA-1/ICAM-1 modulator project, pilot screen (AID 2523;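 active = response below a set limit, under 55% cells CD8-positive and vesicle-bound, and CD8 cells' 90th-percentile brightness under 279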;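 for vesicle binding response: mean PE anti-B7-1 fluorescence of CD8+ cells relative to row control; 100% = QL9-loaded vesicles with DMSO vehicle in the same plate row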); conditions: 2C mouse CD8+ T cells, at 7 µM, stronger effect = lower value; double positive events: measured here: CD8+/vesicle+ event percentage
[7] = target: Integrin beta-1 (Homo sapiens) + Integrin alpha-4 (Homo sapiens) (UniProt P13612+P05556); assay: alpha4beta1 integrin LIBS antibody binding reduction – U937 cells, HUTS-21 mAb, flow cytometry, validation set, VLA-4 allosteric modulator project, pilot screen (AID 2674;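 active = inhibition above 50%, about 3 SD of the validation set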;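 note: antibody binding induced by the VLA-4 ligand LDV present at three times its Kd; 0% = LDV ligand with antibody and no compound and 100% = antibody without LDV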); conditions: HUTS-21 LIBS mAb binding, at 6.7 µM, stronger effect = higher value, binding induced by LDV ligand
[8] = calorie-restriction mimetic ROS inhibitors, yeast – validation compound set, pilot screen (AID 2706;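 active = superoxide response below 65% of plate, a cut near 3 SD across the whole screen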;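 note: yeast exposed to compound for one week at 30 degrees C before staining; 100% = mean of all compound wells on the same plate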); conditions: S. cerevisiae aging, superoxide DHE fluorescence; at 10 µM, stronger effect = lower value
[9] = target: Beta-adrenergic receptor kinase 1 (Homo sapiens) (UniProt P25098); assay: GRK2 binders displacing RNA aptamer, biochemical, validation, human GRK2, bead flow cytometry (AID 488806;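 active = aptamer binding inhibition above 30%, about 3 SD of noise from non-fluorescent compounds; inactive = inhibition at or below 30%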); conditions: bead-bound GRK2, FAM-aptamer displacement, at 10 µM, stronger effect = higher value
[10] = target: AP-2 complex subunit beta (Homo sapiens) (UniProt P63010); assay: beta-arrestin/AP2 interaction blockers – biochemical, validation set, GST-AP2 beads, flow cytometry, pilot screen (AID 504541); conditions: FITC arrestin peptide, at 10 µM, stronger effect = higher value, AP2 beta2 appendage fragment, R879A mutant;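 note: AP2 carries R879A mutation and is captured from E. coli lysate; bead-bound FITC arrestin peptide fluorescence measuring arrestin peptide binding to AP2; 0% = DMSO wells and 100% = excess unlabeled arrestin peptide control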
[11] = cytosolic pH regulators acting via V-ATPase – S. cerevisiae, pHLuorin, HTS validation (AID 504600; in the data active = response above about 15%;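 note: plate controls were DMSO for no effect and reference compound for full effect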); conditions: V-ATPase proton transport, at 10 µM, stronger effect = higher value
[12] = test system: anti-desmoglein-3 scFv antibody binding to human DSG3; assay: blockers of pathogenic pemphigus antibody–desmoglein-3 binding – biochemical, validation compound set, bead-based, flow cytometry, pilot screen (AID 588368;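 active = binding below the plate cutoff, the plate median minus 3 SD, with a reading above zero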;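 note: signal is the median channel fluorescence of bead-bound GFP antibody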); conditions: Protein G beads, DSG3-Fc, scFv-GFP binding, at 10 µM, stronger effect = lower value
[13] = Nile Red efflux blockade in pump-expressing yeast – validation compound set, multiplex, phenotypic, pilot screen (AID 588506;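 active = efflux inhibition above 0.42, the validation set average plus 4 SD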;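 note: Nile Red retained in cells so higher fluorescence means more efflux inhibition; 0 = negative control wells and 1 = enniatin B 25 µM full block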); conditions: S. cerevisiae pump-expressing triplex, Nile Red efflux flow cytometry; at 10 µM; stronger effect = higher value; the pumps come from Candida albicans
[14] = target: ATP-binding cassette sub-family B member 6 (Homo sapiens) (UniProt Q9NP58); assay: blockers of ABCB6-driven porphyrin uptake – K562-ABCB6 cells, flow cytometry, validation set, pilot screen (AID 588550;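 active = inhibition above the screen-wide mean plus 3 SD, about 51%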;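 note: 0% = DMSO wells and 100% = benzethonium chloride 70 µM positive control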); conditions: K562-ABCB6 porphyrin accumulation, 1 h, at 10 µM, stronger effect = higher value
[15] = AML differentiation inducers, ER-HoxA9 marrow cells – cell-based, GFP/MAC1 double positive, flow cytometry, validation set, primary screen (AID 588685;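 active = differentiation response of at least 50%, scaled between solvent and reference control, from cells with both markers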;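 note: compound exposure lasts four days before antibody staining and flow analysis; 0% = DMSO wells and 100% = 5 µM fulvestrant positive control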); conditions: stronger effect = higher value, normalized: vehicle 0, fulvestrant 100

Beta-adrenergic receptor kinase 1 (Homo sapiens), sequence (P25098 whole entry, looked up, the tested form may be a part): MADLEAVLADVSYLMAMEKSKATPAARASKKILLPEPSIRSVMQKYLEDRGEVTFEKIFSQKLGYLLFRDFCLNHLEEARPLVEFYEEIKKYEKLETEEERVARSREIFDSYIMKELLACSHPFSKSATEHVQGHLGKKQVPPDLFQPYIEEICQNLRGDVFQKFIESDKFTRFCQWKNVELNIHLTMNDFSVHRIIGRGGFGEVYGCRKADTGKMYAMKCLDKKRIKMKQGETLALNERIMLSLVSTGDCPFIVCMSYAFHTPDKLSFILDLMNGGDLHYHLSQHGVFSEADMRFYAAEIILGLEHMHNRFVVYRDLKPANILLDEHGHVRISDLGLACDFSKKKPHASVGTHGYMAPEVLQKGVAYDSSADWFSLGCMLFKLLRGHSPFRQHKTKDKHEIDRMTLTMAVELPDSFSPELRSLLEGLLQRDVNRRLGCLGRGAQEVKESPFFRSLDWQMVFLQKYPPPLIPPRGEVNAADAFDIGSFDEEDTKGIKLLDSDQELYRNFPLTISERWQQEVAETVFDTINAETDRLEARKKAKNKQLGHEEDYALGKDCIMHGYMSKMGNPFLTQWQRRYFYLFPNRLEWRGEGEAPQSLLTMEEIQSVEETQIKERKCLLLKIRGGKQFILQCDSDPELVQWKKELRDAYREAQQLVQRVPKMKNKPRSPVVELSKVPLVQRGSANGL
Integrin beta-1 (Homo sapiens) + Integrin alpha-4 (Homo sapiens), sequence (P05556 whole entry, looked up): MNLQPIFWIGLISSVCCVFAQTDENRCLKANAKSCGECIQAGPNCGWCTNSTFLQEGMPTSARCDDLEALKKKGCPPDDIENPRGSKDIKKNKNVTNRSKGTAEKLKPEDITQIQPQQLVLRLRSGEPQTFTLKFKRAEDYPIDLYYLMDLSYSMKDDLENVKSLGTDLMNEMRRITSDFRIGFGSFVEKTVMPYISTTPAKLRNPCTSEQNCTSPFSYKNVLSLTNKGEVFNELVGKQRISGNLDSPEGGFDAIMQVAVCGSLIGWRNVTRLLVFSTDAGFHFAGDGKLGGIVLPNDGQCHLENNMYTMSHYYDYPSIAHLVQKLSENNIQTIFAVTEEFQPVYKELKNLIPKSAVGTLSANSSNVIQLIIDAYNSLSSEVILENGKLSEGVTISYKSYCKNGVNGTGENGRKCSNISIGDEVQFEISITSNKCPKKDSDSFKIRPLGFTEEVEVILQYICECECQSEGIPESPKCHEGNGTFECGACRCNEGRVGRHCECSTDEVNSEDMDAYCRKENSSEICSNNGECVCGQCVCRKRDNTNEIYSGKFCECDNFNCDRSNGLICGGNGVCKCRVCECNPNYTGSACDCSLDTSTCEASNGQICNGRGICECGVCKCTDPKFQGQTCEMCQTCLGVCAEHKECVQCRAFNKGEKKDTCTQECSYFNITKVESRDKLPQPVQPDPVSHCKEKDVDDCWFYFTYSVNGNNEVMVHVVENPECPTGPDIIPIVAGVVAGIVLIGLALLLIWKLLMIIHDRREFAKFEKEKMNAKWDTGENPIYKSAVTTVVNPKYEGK
Integrin beta-1 (Homo sapiens) + Integrin alpha-4 (Homo sapiens), sequence (P13612 whole entry, looked up): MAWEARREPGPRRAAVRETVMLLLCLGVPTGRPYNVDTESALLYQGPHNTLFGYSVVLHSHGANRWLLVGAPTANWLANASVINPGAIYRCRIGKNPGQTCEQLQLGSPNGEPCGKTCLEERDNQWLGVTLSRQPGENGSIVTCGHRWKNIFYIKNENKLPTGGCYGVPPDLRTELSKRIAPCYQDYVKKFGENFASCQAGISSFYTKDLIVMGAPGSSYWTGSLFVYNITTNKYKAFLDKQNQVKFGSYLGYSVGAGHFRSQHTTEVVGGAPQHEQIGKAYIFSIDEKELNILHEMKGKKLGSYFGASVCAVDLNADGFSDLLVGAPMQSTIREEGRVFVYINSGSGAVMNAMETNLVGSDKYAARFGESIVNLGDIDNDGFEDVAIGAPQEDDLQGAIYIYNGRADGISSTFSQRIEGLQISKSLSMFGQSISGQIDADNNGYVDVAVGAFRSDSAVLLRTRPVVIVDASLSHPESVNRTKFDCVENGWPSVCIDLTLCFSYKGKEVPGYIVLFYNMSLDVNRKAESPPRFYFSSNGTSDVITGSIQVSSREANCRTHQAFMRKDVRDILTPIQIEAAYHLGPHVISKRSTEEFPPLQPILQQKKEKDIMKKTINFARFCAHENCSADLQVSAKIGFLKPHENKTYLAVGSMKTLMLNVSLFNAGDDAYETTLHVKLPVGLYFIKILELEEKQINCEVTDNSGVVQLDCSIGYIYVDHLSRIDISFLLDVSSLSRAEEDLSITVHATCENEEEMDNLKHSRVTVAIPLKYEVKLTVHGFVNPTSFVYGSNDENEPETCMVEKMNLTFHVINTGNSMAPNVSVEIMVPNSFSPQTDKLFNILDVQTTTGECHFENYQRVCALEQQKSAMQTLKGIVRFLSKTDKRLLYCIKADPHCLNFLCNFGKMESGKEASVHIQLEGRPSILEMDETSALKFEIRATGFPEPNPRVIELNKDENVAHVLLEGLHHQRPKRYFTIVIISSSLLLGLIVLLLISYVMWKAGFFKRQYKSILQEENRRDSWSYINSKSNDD
AP-2 complex subunit beta (Homo sapiens), sequence (P63010 whole entry, looked up, the tested form may be a part, one chain of several): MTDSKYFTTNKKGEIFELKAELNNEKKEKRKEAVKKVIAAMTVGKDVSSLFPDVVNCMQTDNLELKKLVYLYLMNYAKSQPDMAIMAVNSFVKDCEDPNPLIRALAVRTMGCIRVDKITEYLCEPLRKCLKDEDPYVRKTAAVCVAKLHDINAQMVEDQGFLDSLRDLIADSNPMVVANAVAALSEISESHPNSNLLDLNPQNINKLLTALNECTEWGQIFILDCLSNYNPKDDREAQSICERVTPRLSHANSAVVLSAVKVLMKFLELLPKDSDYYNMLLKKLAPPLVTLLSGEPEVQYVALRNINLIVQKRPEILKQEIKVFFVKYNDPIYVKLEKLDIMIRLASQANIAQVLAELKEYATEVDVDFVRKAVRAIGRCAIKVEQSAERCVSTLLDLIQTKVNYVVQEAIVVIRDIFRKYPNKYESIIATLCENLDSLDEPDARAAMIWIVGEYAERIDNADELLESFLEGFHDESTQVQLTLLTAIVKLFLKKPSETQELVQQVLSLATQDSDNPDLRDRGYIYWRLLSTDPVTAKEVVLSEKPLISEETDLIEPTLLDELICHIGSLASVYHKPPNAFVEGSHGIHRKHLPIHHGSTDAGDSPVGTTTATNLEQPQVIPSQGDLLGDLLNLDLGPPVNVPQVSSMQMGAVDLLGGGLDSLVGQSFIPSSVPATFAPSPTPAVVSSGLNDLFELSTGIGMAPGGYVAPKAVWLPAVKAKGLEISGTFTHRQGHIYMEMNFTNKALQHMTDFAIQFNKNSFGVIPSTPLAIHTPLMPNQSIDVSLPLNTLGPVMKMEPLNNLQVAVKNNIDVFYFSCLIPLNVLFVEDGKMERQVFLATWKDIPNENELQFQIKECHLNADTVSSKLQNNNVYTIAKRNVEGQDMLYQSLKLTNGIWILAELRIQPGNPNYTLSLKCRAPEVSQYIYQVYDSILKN
ATP-binding cassette sub-family B member 6 (Homo sapiens), sequence (Q9NP58 whole entry, looked up): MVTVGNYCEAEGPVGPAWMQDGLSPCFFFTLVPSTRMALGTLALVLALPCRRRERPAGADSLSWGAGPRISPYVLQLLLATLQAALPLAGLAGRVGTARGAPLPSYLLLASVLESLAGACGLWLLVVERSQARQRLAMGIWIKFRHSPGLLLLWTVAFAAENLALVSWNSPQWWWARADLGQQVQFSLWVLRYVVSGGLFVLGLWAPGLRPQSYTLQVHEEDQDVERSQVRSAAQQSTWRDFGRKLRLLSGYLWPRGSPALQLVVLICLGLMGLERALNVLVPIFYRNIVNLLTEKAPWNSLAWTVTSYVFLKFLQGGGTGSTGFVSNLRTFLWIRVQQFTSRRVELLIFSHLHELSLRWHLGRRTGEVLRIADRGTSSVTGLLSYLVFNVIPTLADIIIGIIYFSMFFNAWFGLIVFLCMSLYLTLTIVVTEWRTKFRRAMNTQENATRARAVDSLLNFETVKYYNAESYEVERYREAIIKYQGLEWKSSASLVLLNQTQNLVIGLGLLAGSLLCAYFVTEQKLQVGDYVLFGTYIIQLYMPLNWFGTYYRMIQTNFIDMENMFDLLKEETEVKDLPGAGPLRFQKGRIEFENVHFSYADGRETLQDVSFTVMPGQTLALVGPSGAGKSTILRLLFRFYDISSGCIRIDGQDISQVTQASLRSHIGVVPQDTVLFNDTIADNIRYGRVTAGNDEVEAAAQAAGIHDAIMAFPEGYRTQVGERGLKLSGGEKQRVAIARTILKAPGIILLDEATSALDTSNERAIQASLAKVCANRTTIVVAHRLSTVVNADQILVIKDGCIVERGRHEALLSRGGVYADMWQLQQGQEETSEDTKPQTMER

Row | SMILES | percent of DMSO control GFP [1] | GFP response vs DMSO [2] | percent response of DMSO control [3] | GFP response vs DMSO [4] | GFP response, % of DMSO [5] | double positive events [6] | vesicle binding response [6] | inhibition [7] | superoxide response (% of plate) [8] | aptamer binding inhibition [9] | inhibition [10] | response [11] | binding (% of control) [12] | efflux inhibition (fraction of control) [13] | inhibition [14] | differentiation response [15]
1 | O=C(CCCN1CC=C(n2c(=O)[nH]c3ccccc32)CC1)c1ccc(F)cc1 | 98.1% (inactive) | 95.9% (inactive) | 106% (inactive) | 93.3% (inactive) | 97.2% (inactive) | 63% | 237% (inactive) | 5.36% (inactive) | 97.2% (inactive) | -3% (inactive) | -14.3% (inactive) | -6.07% (inactive) | 104% (inactive) | -0.05 (inactive) | 6% (inactive) | -19.6% (inactive)
2 | Clc1ccc2c(c1)C(N1CCNCC1)=Nc1ccccc1O2 | 107% (inactive) | 106% (inactive) | 109% (inactive) | 101% (inactive) | 105% (inactive) | 64% | 200% (inactive) | -42.2% (inactive) | 103% (inactive) | -1% (inactive) | 24.4% (inactive) | -1.95% (inactive) | 101% (inactive) | -0.47 (inactive) | 7% (inactive) | -8.27% (inactive)
3 | CC(CCc1ccccc1)NCC(O)c1ccc(O)c(C(N)=O)c1 (stereo not given) | 99.5% (inactive) | 98.9% (inactive) | 107% (inactive) | 109% (inactive) | 105% (inactive) | 52.5% | 175% (inactive) | -2.11% (inactive) | 97.6% (inactive) | 0% (inactive) | -4.92% (inactive) | -3.48% (inactive) | 101% (inactive) | -0.2 (inactive) | 9% (inactive) | -6.66% (inactive)
4 | COc1ccc2cc(CCC(C)=O)ccc2c1 | 101% (inactive) | 103% (inactive) | 93% (inactive) | 101% (inactive) | 85.2% (inactive) | 55.4% | 150% (inactive) | 2.56% (inactive) | 86.7% (inactive) | 2% (inactive) | -2.69% (inactive) | -0.19% (inactive) | 108% (inactive) | 0.63 (active) | 4% (inactive) | 0% (inactive)
5 | CC1=CC(C)(C)N2C(=O)C3(NCCc4c3[nH]c3ccccc43)c3cc(C)cc1c32 (stereo not given) | 103% (inactive) | 98.9% (inactive) | 99.8% (inactive) | 82.3% (inactive) | 93.6% (inactive) | 63% | 162% (inactive) | 22.1% (inactive) | 97.3% (inactive) | -3% (inactive) | -4.18% (inactive) | 3.88% (inactive) | 104% (inactive) | 0.41 (inactive) | 4% (inactive) | -5.05% (inactive)
6 | N/C(=N\OS(=O)(=O)c1ccc2ccccc2c1)c1cccnc1 | 103% (inactive) | 104% (inactive) | 95.9% (inactive) | 99.4% (inactive) | 97.5% (inactive) | 61.4% | 133% (inactive) | 2.56% (inactive) | 96.2% (inactive) | 2% (inactive) | 45.4% (inactive) | -4.42% (inactive) | 108% (inactive) | 0.29 (inactive) | 6% (inactive) | -13.1% (inactive)
7 | CC(C)NCC(O)COc1ccc(CC(N)=O)cc1 (stereo not given) | 99.2% (inactive) | 100% (inactive) | 105% (inactive) | 97.3% (inactive) | 99.1% (inactive) | 61.8% | 127% (inactive) | -2.53% (inactive) | 82.7% (inactive) | 2% (inactive) | -8.74% (inactive) | 0.46% (inactive) | 101% (inactive) | -0.39 (inactive) | 6% (inactive) | -2.69% (inactive)
8 | CCN(CC)CCNc1ccc(CO)c2sc3ccccc3c(=O)c12 | 104% (inactive) | 109% (inactive) | 112% (inactive) | 112% (inactive) | 103% (inactive) | 47.8% | 231% (inactive) | 21.2% (inactive) | 109% (inactive) | -5% (inactive) | -0.76% (inactive) | 2.76% (inactive) | 120% (inactive) | -0.39 (inactive) | 8% (inactive) | -8.27% (inactive)
9 | COc1ccc(CCNC(=O)C(=O)Nc2ccc3c(c2)OCO3)cc1OC | 104% (inactive) | 104% (inactive) | 107% (inactive) | 101% (inactive) | 101% (inactive) | 65.2% | 220% (inactive) | -4.9% (inactive) | 96.1% (inactive) | 5% (inactive) | -11.2% (inactive) | 6.72% (inactive) | 94.1% (inactive) | -0.16 (inactive) | 10% (inactive) | -1.82% (inactive)
10 | COC(=O)c1cc(OC)c(OC)c(OC)c1[N+](=O)[O-] | 103% (inactive) | 97.9% (inactive) | 107% (inactive) | 108% (inactive) | 105% (inactive) | 58.1% | 186% (inactive) | -0.24% (inactive) | 107% (inactive) | 4% (inactive) | -11.6% (inactive) | 39.5% (active) | 99% (inactive) | 0.14 (inactive) | 3% (inactive) | -21.2% (inactive)

From PubChem BioAssay
